Data as given in PubChem BioAssay (EPA / NIEHS).
A structure can be active in one record and inactive in another. Calls of active or inactive are those of the source. The calls were made as follows: active = hit-call score of the fitted dose curve at least 0.9, where 1 is the maximum; inactive = score below 0.9.

Test: ATG_CMV_CIS: Attagene CIS-FACTORIAL HepG2 Assay for human CMV (Internal Marker) (AID 2282928);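 also: endpoint acts as a background internal control marker rather than a target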
Conditions: HepG2 CMV promoter reporter, transcription factor profiling; actives raise or lower the signal
Experimental: ATG_CIS is a cell-based, multiplexed-readout assay that uses HepG2, a human liver cell line, with measurements taken at 24 hours after chemical dosing in a 24-well plate.ATG_CMV_CIS is one of 52 assay component(s) measured or calculated from the ATG_CIS assay. It is designed to make measurements of mRNA induction, a form of inducible reporter, as detected with fluorescence intensity signals by Reverse transcription polymerase chain reaction (RT-PCR) and Capillary electrophoresis technology.Data from the assay component ATG_CMV_CIS was analyzed into 1 assay endpoint. This assay endpoint, ATG_CMV_CIS, was analyzed with bidirectional fitting relative to DMSO as the negative control and baseline of activity. Using a type of inducible reporter, measures of mRNA for gain or loss-of-signal activity can be used to understand the background control at the transcription factor-level as they relate to the gene . Furthermore, this assay endpoint can be referred to as a secondary readout, because this assay has produced multiple assay endpoints where this one serves a background control function. To generalize the intended target to other relatable targets, this assay endpoint is annotated to the background measurement intended target family, where the subfamily is internal marker.
Human liver HepG2 cells are transiently transfected with multiple reporter transcription units (MRTUs) in 6-well plates using FuGene 6 reagent (Roche; 3 ml FuGene/1 mg DNA). The MRTU constructs are regulated by a cis-regulating element (promoter). […] A major difference between the CIS and TRANS system is that in CIS activities of endogenous TFs are measured, whereas the TRANS assay evaluates changes in activities of exogenous, chimeric NR-Gal4 proteins. […] At the end of 24 hour incubation, total RNA was isolated using TriZol reagent (Invitrogen). The isolated RNA is then reverse-transcribed using oligo(dT) primer and Mo-MLV reverse transcriptase (Invitrogen) with DNAse I (Ambion) treatment for 30 min. The one-tenth of the produced cDNA was amplified by PCR using Taq DNA polymerase (Invitrogen) and two reporter sequence-specific primers. The PCR products were fluorescently labeled by primer extension with 6-arboxyfluorescein (6-FAM) 5'-labeled reporter sequence-specific primer (2 min at 95 C, 20 s at 68 C and 10 min at 72 C) and these products were digested with 5U of HpaI (New England Biolabs) for 2h at 37 C. The fragments were purified using Qiaquick PCR columns (Qiagen), analyzed on an ABI 3130xL genetic analyzer (Applied Biosystems) with peak positions identified by using a set of X-rhodamine (ROX)-labeled MapMarker1000 molecular weight standards (BioVentures). The raw capillary electrophoresis data was processed using Attagraph software (Attagene).

Row | Structure (SMILES) | outcome | AC50
1 | CC(=O)Nc1ccc(O)cc1 | inactive | 
2 | c1ccc2c(c1)CCC2 | inactive | 
3 | O=C(F)C(F)(F)C(F)(F)C(F)(F)C(=O)F | inactive | 
4 | OCC1CCC(CO)CC1 (stereo not given) | inactive | 
5 | O=P(O)(O)CCC(F)(F)C(F)(F)C(F)(F)C(F)(F)C(F)(F)C(F)(F)F | inactive | 
6 | OCCN1CN(CCO)CN(CCO)C1 | inactive | 
7 | c1cc2cccc3c4cccc5cccc(c(c1)c23)c54 | inactive | 
8 | O=C1Cc2ccccc2N1c1c(Cl)cccc1Cl | inactive | 
9 | CCCCC=O | inactive | 
10 | O=C(Nc1ccc(Cl)c(Cl)c1)c1cc(Cl)cc(Cl)c1O | inactive | 
11 | Clc1ccc(Nc2nnc(Cc3ccncc3)c3ccccc23)cc1 | inactive | 
12 | CCOC=O | inactive | 
13 | Oc1c(Cl)ccc(Cl)c1Cl | inactive | 
14 | CC1CCC(C(=O)O)CC1 (stereo not given) | inactive | 
15 | CC(=O)Nc1ccc(S(N)(=O)=O)cc1 | inactive | 
16 | Cc1ccccc1C(OCCN(C)C)c1ccccc1 (stereo not given) | inactive | 
17 | COc1cccc(O)c1 | inactive | 
18 | CCO[Si](C)(C)OCC | inactive | 
19 | Nc1ccc(O)c(C(=O)O)c1 | inactive | 

Row | Structure (SMILES) | outcome | AC50
20 | CC(C)(O)C(=O)c1ccccc1 | inactive | 
21 | O=C1OC(=O)C(F)(F)C1(F)F | inactive | 
22 | CCCCCCCCCCCC | inactive | 
23 | C=CC(C)(CCC=C(C)C)OC(C)=O (stereo not given) | inactive | 
24 | O=C(O)C(=O)O | inactive | 
25 | CCCCCCCC(OC)OC | inactive | 
26 | FC(F)(F)C(F)(F)C(F)(F)C(F)(F)I | inactive | 
27 | Cc1ccc2ccc3ccc(C)cc3c2c1 | inactive | 
28 | CN(C)c1ccc(C(=C2C=CC(=[N+](C)C)C=C2)c2ccccc2)cc1 | inactive | 
29 | Cn1sccc1=O |  | 190 µM (active)
30 | O=C1OC2(c3ccccc31)c1cc(I)c(O)c(I)c1Oc1c2cc(I)c(O)c1I | inactive | 40.5 µM (active)
31 | Cc1ccc(C(=O)c2ccccc2)cc1 |  | 61.1 µM (active)
32 | O=S(=O)(O)c1ccccc1 | inactive | 
33 | CCCCCCOC(=O)c1ccc(O)cc1 |  | 51 µM (active)
34 | C=CCOCC(CO)(CO)CO | inactive | 
35 | Oc1ccc(Cc2ccccc2O)cc1 | inactive | 
36 | Cc1cc(C(=C2C=CC(=Nc3ccc(S(=O)(=O)O)cc3)C=C2)c2ccc(Nc3ccc(S(=O)(=O)O)cc3)cc2)cc(S(=O)(=O)O)c1N | inactive | 
37 | Cc1[nH]nc2c1N=C(c1ccccc1Cl)c1cc([N+](=O)[O-])ccc1N2 |  | 1.58 µM (active)
38 | c1cnc2c(c1)ccc1cccnc12 | inactive | 2.89 µM (active)
